Reference: PubChem BioAssay
Activity calls are given as the source filed them.

How the values were obtained:
[1] = binders of probe aFSTL3 on microarray, primary screen, stem cell growth factor project, biochemical, small-molecule microarray, fluorescence 635/667 (AID 1064); settings: higher = more signal;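 further: measures binding of the biotinylated anti-FSTL3 antibody to printed compounds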
[2] = binders from COS7 lysate, DM2A8 probe, primary screen, torsin A project, cell lysate, small-molecule microarray, fluorescence 635/667 (AID 1065); settings: higher = more signal, COS7 lysate expressing mutant human TOR1A
[3] = binders of probe aFGF2 on microarray, primary screen, stem cell growth factor project, biochemical, small-molecule microarray, fluorescence 635/667 (AID 1067); settings: higher = more signal;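 further: measures binding of biotinylated aFGF2 protein to printed compounds on slides; z-score merges feature fluorescence and signal-to-noise across triplicate slides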
[4] = binders of probe aFGF10 on microarray, primary screen, stem cell growth factor project, biochemical, small-molecule microarray, fluorescence 635/667 (AID 1071); settings: higher = more signal;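 further: score merges 667 nm spot intensity and signal to noise from triplicate slides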
[5] = molecular target: Neurogenic locus notch homolog protein 2 (Homo sapiens) (UniProt Q04721); test: Notch2 binders on small-molecule microarrays, primary screen, biochemical, small-molecule microarray, 635 nm fluorescence, stem cell growth factors (AID 1073); settings: Notch2 binding, higher = more signal
[6] = molecular target: Pro-neuregulin-1, membrane-bound isoform (Homo sapiens) (UniProt Q02297); test: NRG1 binders on small-molecule microarrays, primary screen, psychiatric disease protein project, biochemical, small-molecule microarray, fluorescence 635/667 (AID 1075); settings: NRG1 binding, 635 nm fluorescence, higher = more signal;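 further: score combines 667 nm spot fluorescence with signal to noise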
[7] = system: Neuregulin-1 EGF-like domain; test: binders of neuregulin-1 EGF-like domain, primary screen, biochemical, small-molecule microarray, 635 nm fluorescence (AID 1081); settings: small-molecule microarray binding, higher = more signal;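 further: binding of the protein to compounds printed on small-molecule microarray slides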
[8] = FRG1 promoter luciferase signal modulators, primary screen, FRG1 inhibition for FSHD, cell-based, C2C12 myotubes, firefly/Renilla luciferase, luminescence (AID 1084); settings: higher = more signal, called active from +8 up or from −8 down
[9] = binders of probe aFST on microarray, primary screen, stem cell growth factor project, biochemical, small-molecule microarray, fluorescence 635/667 (AID 1086); settings: higher = more signal;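 further: score merges 667 nm fluorescence with signal-to-noise of each printed compound spot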
[10] = binders of probe aHhip on microarray, primary screen, stem cell growth factor project, biochemical, small-molecule microarray, fluorescence 635/667 (AID 1087); settings: higher = more signal;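 further: score merges spot fluorescence at 667nm with spot signal to noise ratio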
[11] = system: PRMT1 (protein arginine N-methyltransferase 1); test: PRMT1 binders on small-molecule microarrays, primary screen, biochemical, small-molecule microarray, 635 nm fluorescence (AID 1088); settings: small-molecule microarray binding, higher = more signal;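 further: binding of Prmt1 protein to compounds spotted on small-molecule microarray slides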
[12] = yeast growth modulation, basal conditions, primary screen, YJM789 clinical isolate, OD600, 24 h (AID 1089);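 further: growth of clinical yeast isolate S. cerevisiae YJM 789 seeded 1000 cells per well; test concentration not given here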; settings: S. cerevisiae YJM789 growth, higher = more signal, called active from +8 up or from −8 down
[13] = fission yeast growth modulation, primary screen, strain 972, OD600, 24 h, no modulator (AID 1090);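 further: basal condition with compound alone and no growth modifier present; test concentration not given here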; settings: S. pombe 972 growth, higher = more signal, called active from +8 up or from −8 down
[14] = S. cerevisiae growth modulation with rapamycin, primary screen, strain BY4716, OD600, 96 h (AID 1091); settings: higher = more signal, called active from +8 up or from −8 down; further: test concentration not given here
[15] = molecular target: Torsin-1A-interacting protein 2 (Homo sapiens) (UniProt Q8NFQ8); test: LULL1 binders on small-molecule microarray, primary screen, cell lysate, human LULL1 lysate, 635/667 nm fluorescence (AID 1092); settings: hLULL1 lysate binding, 635 nm fluorescence, higher = more signal;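 further: probe is lysate of COS7 cells overexpressing human LULL1; score merges per-feature 667 nm fluorescence with signal-to-noise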
[16] = E. coli growth modulation, two-sided OD650, primary screen, E. coli filamentation project, strain DRC41, 24 h (AID 1093); settings: OD650, 24 h, higher = more signal, called active from +8 up or from −8 down;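 further: MC1000 strain lacking acrAB efflux and sulA so SOS filamentation is blocked; test concentration not given here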
[17] = small-molecule microarray binders of probe aLefty2, primary screen, biochemical, biotinylated probe, 635/667 nm fluorescence (AID 1094); settings: higher = more signal;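 further: score merges spot fluorescence near 667 nm with spot signal-to-noise ratio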
[18] = system: Noggin (protein binding on small-molecule microarray); test: Noggin binders on small-molecule microarray, primary screen, biochemical, 635/667 nm fluorescence (AID 1095); settings: 635 nm fluorescence, higher = more signal;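 further: score merges 667 nm feature fluorescence with signal to noise over triplicate slides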
[19] = molecular target: Neurogenic locus notch homolog protein 3 (Homo sapiens) (UniProt Q9UM47); test: NOTCH3 binders on small-molecule microarray, primary screen, biochemical, 635/667 nm fluorescence (AID 1096); settings: NOTCH3 binding, 635 nm fluorescence, higher = more signal
[20] = small-molecule microarray binders of probe aEGFR, primary screen, biochemical, biotinylated probe, 635/667 nm fluorescence (AID 1097); settings: higher = more signal;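 further: probe is a biotinylated anti-EGFR antibody binding compounds printed on slides; score combines fluorescence near 667 nm and signal to noise of each spot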

Torsin-1A-interacting protein 2 (Homo sapiens), sequence (Q8NFQ8 whole entry, looked up): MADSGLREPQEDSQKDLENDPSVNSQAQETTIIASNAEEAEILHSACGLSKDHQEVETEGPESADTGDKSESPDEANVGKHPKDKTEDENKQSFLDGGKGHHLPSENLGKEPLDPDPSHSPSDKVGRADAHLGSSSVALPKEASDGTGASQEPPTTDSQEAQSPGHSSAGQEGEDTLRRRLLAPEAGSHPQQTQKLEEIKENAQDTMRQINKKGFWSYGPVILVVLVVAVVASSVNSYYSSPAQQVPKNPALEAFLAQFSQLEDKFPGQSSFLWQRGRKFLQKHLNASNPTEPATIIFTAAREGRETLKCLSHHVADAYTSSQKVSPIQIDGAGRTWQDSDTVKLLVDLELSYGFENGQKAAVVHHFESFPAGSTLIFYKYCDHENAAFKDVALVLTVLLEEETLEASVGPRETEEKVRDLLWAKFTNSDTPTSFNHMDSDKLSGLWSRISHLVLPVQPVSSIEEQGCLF
Neurogenic locus notch homolog protein 3 (Homo sapiens), sequence (Q9UM47 whole entry, looked up): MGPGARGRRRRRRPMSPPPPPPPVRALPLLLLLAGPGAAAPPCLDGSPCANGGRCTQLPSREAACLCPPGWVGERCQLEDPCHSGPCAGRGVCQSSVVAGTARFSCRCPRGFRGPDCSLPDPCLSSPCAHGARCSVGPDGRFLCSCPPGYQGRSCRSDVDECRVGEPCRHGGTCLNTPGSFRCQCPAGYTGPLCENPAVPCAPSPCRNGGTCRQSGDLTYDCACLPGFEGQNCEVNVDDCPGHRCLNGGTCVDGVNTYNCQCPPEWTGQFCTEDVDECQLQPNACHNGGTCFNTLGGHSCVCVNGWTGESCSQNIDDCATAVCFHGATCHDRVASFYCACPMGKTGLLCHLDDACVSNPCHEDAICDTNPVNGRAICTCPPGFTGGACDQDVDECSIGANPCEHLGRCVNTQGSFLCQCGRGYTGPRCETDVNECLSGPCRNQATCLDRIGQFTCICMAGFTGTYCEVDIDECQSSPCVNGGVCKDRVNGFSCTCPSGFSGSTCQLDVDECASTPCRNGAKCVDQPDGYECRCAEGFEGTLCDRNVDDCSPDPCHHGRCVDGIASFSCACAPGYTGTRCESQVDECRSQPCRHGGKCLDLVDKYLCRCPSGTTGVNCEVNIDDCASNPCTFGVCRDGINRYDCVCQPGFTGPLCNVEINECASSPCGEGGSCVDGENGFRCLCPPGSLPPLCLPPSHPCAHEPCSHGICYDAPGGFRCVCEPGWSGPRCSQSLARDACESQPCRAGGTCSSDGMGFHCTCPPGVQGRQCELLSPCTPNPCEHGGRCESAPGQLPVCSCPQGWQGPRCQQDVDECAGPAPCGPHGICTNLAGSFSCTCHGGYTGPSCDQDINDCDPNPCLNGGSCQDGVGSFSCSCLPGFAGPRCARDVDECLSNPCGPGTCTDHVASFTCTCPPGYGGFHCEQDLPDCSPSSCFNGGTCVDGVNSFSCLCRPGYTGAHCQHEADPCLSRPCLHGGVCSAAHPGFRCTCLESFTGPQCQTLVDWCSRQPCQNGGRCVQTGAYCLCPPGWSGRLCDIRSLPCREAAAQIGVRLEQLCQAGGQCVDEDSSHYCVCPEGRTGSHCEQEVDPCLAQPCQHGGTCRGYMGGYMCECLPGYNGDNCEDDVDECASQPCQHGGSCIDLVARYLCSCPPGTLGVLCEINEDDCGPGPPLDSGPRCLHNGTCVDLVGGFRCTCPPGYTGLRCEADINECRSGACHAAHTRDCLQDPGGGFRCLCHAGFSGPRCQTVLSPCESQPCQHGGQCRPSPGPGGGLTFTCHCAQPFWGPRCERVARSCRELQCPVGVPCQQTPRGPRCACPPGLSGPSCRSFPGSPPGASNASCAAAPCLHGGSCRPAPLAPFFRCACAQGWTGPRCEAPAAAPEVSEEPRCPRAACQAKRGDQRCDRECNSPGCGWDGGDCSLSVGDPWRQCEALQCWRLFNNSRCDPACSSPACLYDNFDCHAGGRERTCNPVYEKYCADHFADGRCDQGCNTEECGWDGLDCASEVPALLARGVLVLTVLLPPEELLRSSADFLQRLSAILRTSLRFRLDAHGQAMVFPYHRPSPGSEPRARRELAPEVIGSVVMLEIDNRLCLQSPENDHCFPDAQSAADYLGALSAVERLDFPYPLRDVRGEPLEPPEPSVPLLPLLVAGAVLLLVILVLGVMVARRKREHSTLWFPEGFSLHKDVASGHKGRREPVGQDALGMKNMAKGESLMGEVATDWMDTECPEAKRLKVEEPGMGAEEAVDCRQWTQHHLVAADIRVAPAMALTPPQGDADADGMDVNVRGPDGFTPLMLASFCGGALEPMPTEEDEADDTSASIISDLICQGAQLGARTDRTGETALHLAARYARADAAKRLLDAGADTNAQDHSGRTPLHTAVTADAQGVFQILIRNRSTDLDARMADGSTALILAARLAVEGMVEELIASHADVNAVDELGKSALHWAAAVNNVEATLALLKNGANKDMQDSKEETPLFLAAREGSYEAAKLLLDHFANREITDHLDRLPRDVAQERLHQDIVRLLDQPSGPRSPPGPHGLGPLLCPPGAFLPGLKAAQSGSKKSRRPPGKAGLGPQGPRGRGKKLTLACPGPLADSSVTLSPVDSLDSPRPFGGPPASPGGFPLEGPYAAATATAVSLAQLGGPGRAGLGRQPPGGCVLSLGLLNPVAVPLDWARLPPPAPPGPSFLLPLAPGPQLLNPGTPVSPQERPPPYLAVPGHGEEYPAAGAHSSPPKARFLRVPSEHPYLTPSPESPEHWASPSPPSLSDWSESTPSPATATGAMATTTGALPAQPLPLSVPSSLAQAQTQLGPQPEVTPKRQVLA
Pro-neuregulin-1, membrane-bound isoform (Homo sapiens), sequence (Q02297 whole entry, looked up, the tested form may be a part, canonical isoform): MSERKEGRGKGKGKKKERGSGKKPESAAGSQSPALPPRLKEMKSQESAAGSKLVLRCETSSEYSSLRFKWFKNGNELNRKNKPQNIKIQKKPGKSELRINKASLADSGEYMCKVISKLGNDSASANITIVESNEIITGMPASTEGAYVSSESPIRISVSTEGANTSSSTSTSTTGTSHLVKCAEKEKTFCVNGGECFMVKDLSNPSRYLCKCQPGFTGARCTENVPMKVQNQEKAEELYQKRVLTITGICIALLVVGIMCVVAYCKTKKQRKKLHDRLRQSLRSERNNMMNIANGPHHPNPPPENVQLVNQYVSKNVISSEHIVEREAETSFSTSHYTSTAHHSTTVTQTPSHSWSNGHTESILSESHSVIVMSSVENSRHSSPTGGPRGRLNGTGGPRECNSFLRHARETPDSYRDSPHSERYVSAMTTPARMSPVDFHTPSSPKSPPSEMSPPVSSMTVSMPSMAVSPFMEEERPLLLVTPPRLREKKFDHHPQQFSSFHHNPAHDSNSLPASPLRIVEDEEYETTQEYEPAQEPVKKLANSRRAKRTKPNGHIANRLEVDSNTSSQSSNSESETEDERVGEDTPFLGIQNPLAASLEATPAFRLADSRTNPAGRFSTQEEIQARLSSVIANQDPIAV

| Structure (SMILES) | composite z-score [1] | composite z-score [2] | composite z-score [3] | composite z-score [4] | composite z-score [5] | composite z-score [6] | composite z-score [7] | z-score [8] | composite z-score [9] | composite z-score [10] | composite z-score [11] | z-score [12] | z-score [13] | z-score [14] | composite z-score [15] | z-score [16] | composite z-score [17] | composite z-score [18] | composite z-score [19] | composite z-score [20] |
| --- | --- | --- | --- | --- | --- | --- | --- | --- | --- | --- | --- | --- | --- | --- | --- | --- | --- | --- | --- | --- |
| O=C1OC[C@@H](c2ccccc2)n2cc(/C=C/c3ccccc3)cc21 | 0.0087 | -0.382 | -0.178 | -0.162 | -0.924 | 0.895 | 0.132 | -0.144 (inactive) | -0.503 | -0.306 | -0.329 | -0.154 (inactive) | -2.68 (inactive) | 0.614 (inactive) | -0.0278 | 1.45 (inactive) | -0.0042 | -0.364 | -0.0623 | -0.108 |
| [N-]=[N+]=NCc1ccccc1[C@H]1OC(c2ccc(OCCCO)cc2)=N[C@@]1(CCS(=O)(=O)c1ccccc1)C(=O)O | 0.0191 | 0.401 | -0.0087 | 0.135 | 1.21 | 1.01 | 0.19 | 6.44 (inactive) | 0.785 | 0.0881 | 0.0361 | -0.791 (inactive) | -0.155 (inactive) | -0.814 (inactive) | 3.11 | 0.32 (inactive) | 0.021 | -0.482 | 0.253 | -0.067 |
| C=CCNC(=O)[C@H]1[C@@H]2C(=O)O[C@@H](c3ccccc3)[C@@H](c3ccccc3)N2[C@@H](c2ccc(O)cc2)[C@]12C(=O)Nc1ccc(C#CCC(C(=O)OC)C(=O)OC)cc12 | -0.102 | -0.0975 | -0.0878 | 0.0813 | 0.136 | 0.0652 | 1.19 | -0.32 (inactive) | 0.0765 | -0.261 | 0.526 | 0.357 (inactive) | -0.213 (inactive) | -0.836 (inactive) | 1.13 | 1.44 (inactive) | -0.0478 | 0.614 | -0.112 | -0.102 |
| C=CCOC(=O)[C@@H]1[C@H]2C(=O)O[C@H](c3ccccc3)[C@H](c3ccccc3)N2[C@H](c2ccc(OCCOC(=O)[C@H]3C[C@H]4C(=O)N[C@@H](CCCCN(C)C)C(=O)N4[C@H]3c3cccc(OCCO)c3)cc2)[C@@]12C(=O)Nc1ccccc12 | 1.24 | 0.596 | 0.031 | -0.629 | -1.13 | 1.96 | 0.815 | 1.02 (inactive) | -0.651 | -0.166 | 0.831 | -0.292 (inactive) | 1.12 (inactive) | 0.171 (inactive) | 0.729 | -0.0426 (inactive) | 0.0897 | 0.221 | -0.414 | -0.0039 |
| CC(=O)NCCCC[C@@H]1NC(=O)[C@H]2C[C@@H](C(=O)O)[C@@H](c3cccc(OCCO)c3)N2C1=O | -0.318 | 1.1 | 0.0761 | 0.841 | 1.15 | 1.14 | 1.18 | 0.618 (inactive) | 0.491 | -0.0862 | 1.54 | 0.341 (inactive) | -0.198 (inactive) | -0.453 (inactive) | 2.49 | -0.147 (inactive) | 0.122 | 1.58 | 1.11 | 0.189 |
| Cc1ccc(S[C@]2(C(=O)NC(C)C)CC(=O)N(Cc3ccccc3)[C@@H]2c2ccc(CO)cc2)cc1 | 0.466 | -0.488 | -0.0909 | -1 | -1.25 | 1.56 | 0.57 | -2.62 (inactive) | -0.604 | 0.0373 | -0.251 | -1.58 (inactive) | 0.433 (inactive) | -0.632 (inactive) | 0.228 | 1.31 (inactive) | -0.0593 | -0.371 | -0.312 | -0.18 |
| C=CC[C@H](O)c1ccc(O)c(F)c1 | 0.226 | -1.35 | -0.076 | -0.819 | -1.73 | -0.676 | -0.502 | 1.17 (inactive) | -1.39 | 0.414 | -0.255 | -0.63 (inactive) | -0.722 (inactive) | -1.56 (inactive) | -1.36 | -0.53 (inactive) | -0.103 | -0.529 | -0.579 | -0.115 |
| COCCOC(=O)N1C(=O)[C@@]2(c3cc(C#CCC(C(=O)OC)C(=O)OC)ccc31)[C@H](C(N)=O)[C@H]1C(=O)O[C@H](c3ccccc3)[C@H](c3ccccc3)N1[C@@H]2c1ccccc1OCCO | -0.453 | -0.413 | -0.152 | 0.47 | 0.937 | 0.555 | 1.19 | -1.3 (inactive) | 0.6 | -0.0618 | 1.55 | -2.36 (inactive) | -1.12 (inactive) | 2.65 (inactive) | 1.89 | 0.533 (inactive) | -0.204 | 1.56 | 1.06 | -0.0661 |
| C=CC[C@@]1(C(=O)NCCCOC)N=C(c2ccc(OCCCO)cc2)O[C@@H]1c1ccccc1CN=[N+]=[N-] | 0.227 | -0.448 | 0.106 | 0.744 | 1.43 | 1.79 | 1.03 | -1.97 (inactive) | 1.25 | -0.105 | 1.55 | -0.759 (inactive) | -0.0094 (inactive) | -0.966 (inactive) | 2.35 | 1.1 (inactive) | 0.258 | 1.01 | 1.12 | 0.0914 |
| COc1cc(Cc2cc3c(c(-c4ccccc4)n2)[Si](C(C)C)(C(C)C)OC3)cc(OC)c1OC | 0.13 | 0.0203 | -0.141 | 0.305 | -0.374 | -0.289 | -0.683 | -0.277 (inactive) | 0.0647 | 0.0274 | -0.313 | 0.208 (inactive) | -0.949 (inactive) | -0.573 (inactive) | -0.501 | 1.22 (inactive) | -0.0991 | 0.331 | -0.108 | -0.0864 |
